Whole data set: some 110,000 compounds, median “z-score” near -0.1, cut for the highest 2% near 2. What follows is part of a selection rich in the highest values, with near analogues and random picks from the rest. The source made the active and inactive calls.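 The calls were made as follows: active = z-score in the third read window above 3 or below -3; inactive = the rest.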
The molecules below were run against Metabotropic glutamate receptor 8 (Rattus norvegicus) (UniProt P70579) (assay: rat mGluR8 modulators via GIRK flux, primary screen, cell-based, thallium flux, HTS (AID 488969)). Conditions: HEK293 rat mGluR8, GIRK (G protein-gated inwardly rectifying potassium channel) thallium flux, FluoZin2; at 10 µM; stronger effect = higher value; submaximal glutamate (EC20) added with thallium.
Metabotropic glutamate receptor 8 (Rattus norvegicus), sequence (P70579 whole entry, looked up): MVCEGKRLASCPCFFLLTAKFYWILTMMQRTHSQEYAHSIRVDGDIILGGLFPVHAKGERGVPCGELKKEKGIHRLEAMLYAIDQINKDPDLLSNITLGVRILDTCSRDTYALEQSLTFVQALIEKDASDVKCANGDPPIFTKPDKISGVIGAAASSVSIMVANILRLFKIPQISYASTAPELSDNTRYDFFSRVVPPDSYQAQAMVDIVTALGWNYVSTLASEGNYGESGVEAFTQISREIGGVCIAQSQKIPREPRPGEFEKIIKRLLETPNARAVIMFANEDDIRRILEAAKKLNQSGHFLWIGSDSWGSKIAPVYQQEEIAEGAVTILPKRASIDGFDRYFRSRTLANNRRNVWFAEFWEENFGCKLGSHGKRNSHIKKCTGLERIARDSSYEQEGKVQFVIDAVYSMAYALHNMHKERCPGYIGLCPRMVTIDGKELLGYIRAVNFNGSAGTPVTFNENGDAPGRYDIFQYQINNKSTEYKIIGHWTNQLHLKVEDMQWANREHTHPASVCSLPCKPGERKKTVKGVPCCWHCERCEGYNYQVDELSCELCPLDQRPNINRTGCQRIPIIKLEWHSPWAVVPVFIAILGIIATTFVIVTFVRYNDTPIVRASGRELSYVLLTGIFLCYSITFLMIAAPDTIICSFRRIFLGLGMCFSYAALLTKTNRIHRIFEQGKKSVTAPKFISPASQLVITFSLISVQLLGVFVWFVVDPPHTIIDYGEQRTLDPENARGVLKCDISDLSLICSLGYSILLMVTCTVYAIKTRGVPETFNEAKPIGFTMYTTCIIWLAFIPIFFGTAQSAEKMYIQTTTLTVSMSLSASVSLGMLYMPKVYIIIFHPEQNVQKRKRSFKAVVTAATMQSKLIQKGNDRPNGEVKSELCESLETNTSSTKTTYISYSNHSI

SMILES | z-score
O=C(NCc1ccccc1)C(=O)Nc1nc(C23CC4CC(CC(C4)C2)C3)cs1 | 3.44 (active)
O=C(NC(=Nc1ccccc1)N1CCOCC1)Nc1ccccc1 | 2.94
COC(=O)c1[nH]c2ccc(F)cc2c1NC(=O)CCN1CCN(Cc2ccc3c(c2)OCO3)CC1 | -0.752
CC(=O)SC(C)CC(=O)NCc1ccccc1 (centres undefined) | -0.123
O=C(CNC(=O)C12CC3CC(CC(C3)C1)C2)N1CCN(S(=O)(=O)c2cccs2)CC1 | -0.178
Cn1nnnc1SCC(=O)NC1CCCCC1 | -0.00615
CC(=O)N(c1ccccc1)c1nc(C)cc(C)c1C#N | -0.111
Cc1sc(NC(=O)c2ccco2)c(C(=O)c2ccc(Cl)cc2)c1C | -0.135
Cc1ccc(C)c(OCC(O)CN2C(C)CCCC2C)c1 (centres undefined) | 3.05 (active)
Cc1cc(C(=O)COc2nncc3ccccc23)c(C)n1C | 0.0547
Cc1nc2cc(C(=O)OCC(=O)Nc3cccc(Cl)c3)ccc2n1-c1ccccc1 | 2.18
c1ccc(CNn2c(N3CCOCC3)nc3ccccc32)cc1 | 0.241
Cc1ccccc1C(=O)Nc1nc(=S)ss1 | 2.56
CCn1c(SCc2nc(-c3ccccc3)no2)nnc1-c1cccs1 | 1.84
CCOCCCNC(=O)c1ccc(CS(=O)(=O)Cc2cccc(C)c2)o1 | 0.789
Cc1ccc(-c2nc3ncccc3o2)cc1NC(=O)Cc1ccc(Cl)cc1 | 0.497
CCOC(=O)CN1C(=O)C(C)(C)Oc2ccc(C(=O)Nc3ccccc3)cc21 | -0.637
COc1ccc(-c2nnc(SC(C)C(=O)Nc3cccc(Cl)c3)o2)cc1 (centres undefined) | -0.517
CCN(CC)c1ccc(NC(=O)/C=C\c2ccccc2Cl)cc1 | -0.341
CCN=c1scc(-c2ccccc2)n1/N=C/c1ccccn1 | -0.0993
CCc1nnc(NS(=O)(=O)c2ccc(NC(=S)NC(=O)c3ccccc3)cc2)s1 | 5.21 (active)
N#CCSc1nc(Nc2ccc3c(c2)OCO3)c2ccccc2n1 | -0.556
CC(C)OC(=O)CC12CN(C)CC(CC(=O)OC(C)C)(CN(C)C1)C2=O | 0.458
CCCc1nn(C(=O)c2ccccc2)c2c1C(=O)CC(C)(C)C2 | 0.0989

SMILES | z-score
COC1CCCCC1Nc1cc(C)cc(C)c1 (centres undefined) | -0.0687
CCCC(=O)Nc1ccc(C(=O)Nc2nc(CC(=O)OCC)cs2)cc1 | -0.437
CCc1cc(C(=O)NNC(=S)Nc2ccccc2C)cs1 | 1.47
CSc1nnc(CNC(=O)C23CC4CC(CC(C4)C2)C3)n1Cc1ccccc1 | -0.331
CC(C)OC(=O)C1C2C=CC3(CN(Cc4cccs4)C(=O)C13)O2 (centres undefined) | 0.0334
CCN(CC)CCn1c(=S)[nH]c2ccc(Cl)cc2c1=O | 1.01
COc1ccccc1NC(=S)NCCc1ccc(Cl)cc1 | 3.06 (active)
CCOC(=O)CSc1nnc(Cc2ccccc2)n1-c1cccc(Cl)c1 | -0.436
Cc1ccc(/C=N\NC(=O)c2cc([N+](=O)[O-])cc([N+](=O)[O-])c2)o1 | 4.57 (active)
Cc1cc(=O)n(C)c(=O)n1CC(=O)N1CCCCCC1 | 0.975
Cc1cccc(OCC(O)Cn2c(=N)n(CCN3CCCCC3)c3ccccc32)c1 (centres undefined) | 5.06 (active)
CC(C)(C)c1ccc(OCc2ccc(C(=O)N/N=C/c3ccc([N+](=O)[O-])cc3)o2)cc1 | -0.4
CN(CC(O)COc1ccc(OCC(O)CN(C)C2CCCCC2)cc1)C1CCCCC1 (centres undefined) | 1.64
COc1ccc(S(=O)(=O)N(C)CC(=O)Nc2ccc3c(c2)OCO3)cc1 | 0.0177
Cc1sc2nc(C3CC3)nc(SCC(=O)N3CC(=O)Nc4ccccc43)c2c1C | 3.69 (active)
COC(=O)C1=C(C)OC(N)=C(C#N)C1c1ccccc1 (centres undefined) | -0.92
Cn1c(N2CCC(C(N)=O)CC2)nc2c1c(=O)n(Cc1cccc(Br)c1)c(=O)n2C | -1.26
CC(C)NCCCOc1ccc(C(C)(C)c2ccccc2)cc1 | 0.192
CC1(C)CC(=O)N(CC(=O)O)c2ccccc2S1(=O)=O | -0.22
COc1ccc(N/C(C)=C2/C(=O)C(=O)N(CCO)C2c2ccc([N+](=O)[O-])cc2)cc1 (centres undefined) | -0.701
COc1ccc(OC)c(C2c3c(oc4ccccc4c3=O)C(=O)N2CCCN(C)C)c1 (centres undefined) | -0.648
O=C(Cn1cnc2c(nnn2Cc2ccc(F)cc2)c1=O)N1CCN(c2ccccc2)CC1 | -0.0198
CC1CCCCN1CCNc1nc(=S)[nH]c2ccccc12 (centres undefined) | -0.105
CCOc1ccc(N(CC)S(=O)(=O)c2ccc3c(c2)n(C)c(=O)c(=O)n3C)cc1 | -0.239

SMILES | z-score
O=C(COc1ccccc1)NNC(=S)NC(=O)c1ccc(Cl)cc1Cl | 5.19 (active)
CCOc1ccccc1OCCCC(=O)Nc1sccc1C(N)=O | 0.813
COc1cc(OC)c(-c2cc(C(=O)O)ccc2OC)c(OC)c1 | -0.305
CCn1c(=NC(=O)CSC(C)=O)sc2cc(OC)ccc21 | 0.477
COc1ccc(CNC(=O)C2CCCN(c3nc4ccccc4o3)C2)c(OC)c1 (centres undefined) | 0.18
CCOc1ccccc1N1CCN(C(=O)c2ccccc2)CC1 | -1.51
COC(=O)c1c(NC(=O)COC(=O)c2ccc(C)s2)sc2c1CCCCC2 | 0.122
Cc1cc(NC(=O)c2ccc(S(=O)(=O)N3CCCC3)cc2)nc2c1c(=O)oc1ccccc12 | 0.442
CCOC(=O)c1ccc(NC(=S)NCCC2=CCCCC2)cc1 | -0.19
CCn1c(SCC(=O)Nc2ccc(C)cc2)nc2nc3c(cc2c1=O)CCCC3 | 0.307
Cc1nn(-c2ccccc2)c2c1C1(C(=O)N(C)c3ccccc31)C(C#N)=C(N)O2 (centres undefined) | -0.0421
CCC/C(=N\NC(=O)c1ccccc1C)c1ccccc1 | -0.166
C=CCNC(=S)NC1CC(C)(C)NC(C)(C)C1 | 0.609
CC(=O)c1cccc(NC(=O)c2ccco2)c1 | -0.295
COC(=O)CCC(=O)Nc1ccc(C)cc1OC(=O)CCC(=O)OC | 0.273
CCOc1ccc2c(c1)-c1c(ssc1=S)C(C)(C)N2C | -0.11
O=c1[nH]cnc2sc3c(c12)CCN(Cc1ccccc1)C3 | 0.233
COC(=O)c1c(NS(=O)(=O)Cc2ccccc2)sc2c1CCCC2 | 17 (active)
O=C(CSc1nnc(-c2cnccn2)n1Cc1ccco1)c1ccc(Cl)cc1 | -0.74
CCn1c(SCc2nc(-c3ccccc3)no2)nnc1-c1ccco1 | -0.421
CCOc1ccc(S(=O)(=O)Nc2ccccc2C(=O)N/N=C/c2c(OC)ccc3ccccc23)cc1 | -0.58
CC1CCC(NC(=O)Cn2cc3c(n2)CCCC3)CC1 (centres undefined) | 2.79
CSc1nc2ccccc2cc1/C=C(\C#N)c1ccccc1 | 0.0152
CCn1nnnc1SCC(=O)N(C1CCCCC1)C1CCCCC1 | -0.262

SMILES | z-score
COC(=O)c1ccc(N2C(=O)CC(Sc3n[nH]c(C)n3)C2=O)cc1 (centres undefined) | 4.88 (active)
O=C(N/N=C/c1cccn1-c1ccc([N+](=O)[O-])cc1)C(O)c1ccccc1 (centres undefined) | 0.181
CC(=O)c1cccc(NC(=S)NC(=O)c2cccc(Cl)c2)c1 | 8.71 (active)
CSc1ccc(/C=N/NC(=O)CNc2cccc3ccccc23)cc1 | 0.3
CCN(c1ccccc1)S(=O)(=O)c1ccc(NC(=S)NC(=O)c2cccs2)cc1 | 2.75
COc1cc(NC(=O)COC(=O)CNC(=O)c2ccc(Cl)cc2)c(C)cc1[N+](=O)[O-] | -0.644
O=C(/C=C/c1ccccc1Cl)NCc1ccco1 | -0.133
Cc1cc(C)c2cccc(NC(=S)NC(=O)c3ccccc3)c2n1 | 0.2
COC(=O)c1cc(OC)c(OC)cc1NC(=O)Nc1ccc(OC)cc1 | -0.0386
Cc1ccc(NC(=S)c2nc3ccccc3[nH]2)cc1 | -1.02
O=C(Nc1nnc(C2CC2)o1)c1ccc(S(=O)(=O)N2CCCc3ccccc32)cc1 | 1.85
Cn1c(=O)[nH]c2sc3c(c2c1=O)CC(C)(C)OC3 | -0.263
O=C1c2cccc3cccc(c23)C(=O)N1CCN1CCN(C(=S)Nc2ccc(F)cc2)CC1 | -0.203
CCCCNC(=O)Nc1ccccc1C(=O)NCc1ccco1 | 0.486
COC(=O)C(CC(=O)c1ccc(Cl)cc1)c1ccc(C)cc1 (centres undefined) | -0.155
N#Cc1cn(-c2ccccc2)nc1-c1ccco1 | -0.0798
CC1CCN(c2nc3ccccc3nc2N2CCC(C)CC2)CC1 | -0.169
CC1=CC(C)(C)n2c(O)c(N=NC(N)=S)c3cccc1c32 | 2.69
COc1ccc(C(=O)Nc2ccc(S(=O)(=O)NCc3ccco3)cc2)cc1OC | 3.13 (active)
Cc1ccc2c(CC(=O)NC3CCCc4ccccc43)coc2c1 (centres undefined) | 4.11 (active)
CCCC(=O)NC(=S)Nc1ccc(Cl)cn1 | 0.131
CCOC(=O)c1nnn(-c2nonc2N)c1COc1ccc(F)cc1 | -0.0888
O=S1(=O)C=C(SCc2ccccc2)Nc2ccccc21 | -0.11
c1nc(N2CCC3(CC2)OCCO3)c2c3c(sc2n1)CCCC3 | -1.04

SMILES | z-score
NC(=O)C1CCN(c2ccc(C(F)(F)F)cc2[N+](=O)[O-])CC1 | 0.0305
O=C(NC(=S)Nc1ccc(N2CCOCC2)cc1)c1ccc(Cl)cc1 | 0.272
COc1ccc2c(c1)NC1(O)c3ccccc3C(=O)C21O (centres undefined) | 0.297
CCCc1ccccc1OCCNC(C)=O | -0.472
CC(C)CCn1c(SCC#N)nc2c(sc3ccccc32)c1=O | 5.93 (active)
COC(=O)C1=NN(N=O)C2(CC(=O)N(c3cc(C)cc(C)c3)C2=O)C1 (centres undefined) | -0.194
CCNC(=S)Nc1scc(-c2ccccc2)c1C(=O)OCC | 6.92 (active)
S=c1[nH]nc(-c2ccccc2)n1/N=C/C=C/c1ccco1 | 0.28
Cc1nc2c(-c3ccc(F)cc3)c(C)nn2c(C)c1CCC(=O)N1CCN(c2ccccc2)CC1 | -0.81
NC(=O)C1CCN(Cc2nc3ccccc3c(=O)[nH]2)CC1 | -0.276
CCc1cccc(NC(=O)C2CCCC2)c1 | 0.366
CCOC(=O)c1ccc(NC(=O)c2ccc(NC(=O)c3ccccc3)cc2)cc1 | -0.341
CN(C)c1ccnc(NCc2ccccc2)c1C#N | -0.278
COC(=O)c1ccc(/C=N/NC(=O)CC(=O)NCC(C)C)cc1 | -0.0626
CCc1nnc(NS(=O)(=O)c2ccc(NC(=S)NC(=O)c3ccc(F)cc3)cc2)s1 | 0.102
COc1ccc(S(=O)(=O)N(CC(=O)N2CCN(C)CC2)c2ccc(C)cc2)cc1OC | 0.277
O=S(=O)(NCc1ccccc1)c1ccc(Cl)cc1 | 2.77
Cc1ccccc1Nc1nc2nonc2nc1N1CCOCC1 | 6.03 (active)
Cc1cc(N2CCC(C)CC2)n2ncc(-c3ccccc3)c2n1 | 3.32 (active)
CCOC(=O)/C(C#N)=C\C1=C(N2CCCC2)CC(C)(C)OC1 | 0.457
O=C(CNC(=S)NC(=O)c1cccs1)c1ccccc1 | 6.19 (active)
CCCN(CCC)C(=S)NC(=O)c1ccc(-c2ccccc2)cc1 | -0.959
Cc1scc(C(=O)N/N=C/c2ccc(OC(C)C)cc2)c1C | 0.164

— PubChem BioAssay AID488969 (Vanderbilt High Throughput Screening Facility, 2010)
